Experiment [1] addresses Glutathione peroxidase 1 (Homo sapiens) (UniProt P07203). The experiment can be described thus: Primary qHTS Assay for Inhibitors of Recombinant Selenoprotein Glutathione Peroxidase 1 (GPX1) (AID 1845191). Also: nearly all actives have a fitted effect of over 65% in size. Also: potency is read from the fitted curve at half-maximal effect. Put shortly: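 GR-coupled assay: compounds preincubated 30 min at room temperature with GPX1, then reaction started with CHP; final 10 nM GPX1, 1 mM GSH, 0.5 mM CHP, 0.5 mM NADPH, 100 nM GR, 0.01% BSA, pH 7.5 Tris buffer. NADPH fluorescence (340/450 nm) read at 0 and 15 min.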
For orientation: In qHTS, concentration-response curves come from the screen itself.

Experiment [2] has as its target Phospholipid hydroperoxide glutathione peroxidase GPX4 (Homo sapiens) (UniProt P36969). The experiment can be described thus: Primary qHTS Assay for Inhibitors of Recombinant Selenoprotein Glutathione Peroxidase 4 (GPX4) (AID 1845192). Also: nearly all actives have a fitted effect of over 65% in size. Put shortly: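 GR-coupled assay: recombinant GPX4 preincubated 30 min with compound at room temperature; final 200 nM GPX4, 1 mM GSH, 0.5 mM cumene hydroperoxide, 0.5 mM NADPH, 100 nM GR, 0.01% BSA, pH 7.5 Tris. NADPH fluorescence (340/450 nm) read at 0 and 15 min.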

Experiment [3] relates to Nanoluciferase (engineered Oplophorus gracilirostris luciferase). In words: Primary Nanoluciferase (NLuc) qHTS assay for identification of artifact compounds. (AID 1845222).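 Also: NLuc secreted into diluted conditioned medium of S16 cells.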 Put shortly:
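qHTS format, against NLuc in S16 cell-conditioned medium. Nano-Glo substrate 1:100 was added after 15 min at room temperature. Luminescence was taken after a further 5 min.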

A short description of experiment [4]: Quantitative High-Throughput drug screen in 47 multiple myeloma cell lines against the NCATS MIPE library collection: FR4_PLB cell viability assay (AID 1918924; also: nearly all actives have a fitted effect of over 35% in size; also: potency is read from the fitted curve at half-maximal effect). Put shortly:
(§1)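 Inhibition of cell viability is measured here. Each line was plated at 500 cells per well, treated with MIPE 4.0 drugs, kept 48 hours at 37C, then assayed for ATP content by CellTiter-Glo luminescence.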

A short description of experiment [5]: Quantitative High-Throughput drug screen in 47 multiple myeloma cell lines against the NCATS MIPE library collection: EJM_DSMZ cell viability assay (AID 1918926; also: nearly all actives have a fitted effect of over 30% in size; also: potency is read from the fitted curve at half-maximal effect). Summed up: (§2)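 CellTiter-Glo luminescence (ATP) after 48 h compound exposure, 37C/5% CO2; 500 cells/well; MIPE 4.0 approved/investigational drugs pinned in; DMSO = 100%, media only = 0% viability.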

Experiment [6] is described as follows: Quantitative High-Throughput drug screen in 47 multiple myeloma cell lines against the NCATS MIPE library collection: AMO1_DSMZ cell viability assay (AID 1918927; also: nearly all actives have a fitted effect of over 30% in size; also: potency is read from the fitted curve at half-maximal effect). Summed up:
as §2

A short description of experiment [7]: Quantitative High-Throughput drug screen in 47 multiple myeloma cell lines against the NCATS MIPE library collection: ARP1_JJKsccF8 cell viability assay (AID 1918928; also: potency is read from the fitted curve at half-maximal effect; nearly all actives have a fitted effect of over 40% in size). Summed up:
(§3)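 ATP readout (CellTiter-Glo), 48 h drug incubation, 37 °C/5% CO2, 500 cells per well; normalisation to DMSO (100%) and media-only (0%) controls.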

Experiment [8] is described as follows: Quantitative High-Throughput drug screen in 47 multiple myeloma cell lines against the NCATS MIPE library collection: Karpas620_DSMZ cell viability assay (AID 1918959). Also: nearly all actives have a fitted effect of over 30% in size. Also: potency is read from the fitted curve at half-maximal effect. Summed up: as §1
The nature of experiment [9]: Quantitative High-Throughput drug screen in 47 multiple myeloma cell lines against the NCATS MIPE library collection: KHM11_PLB cell viability assay (AID 1918962). Also: nearly all actives have a fitted effect of over 35% in size. Also: potency is read from the fitted curve at half-maximal effect. Put shortly:
as §1

Experiment [10] is described as follows: Quantitative High-Throughput drug screen in 47 multiple myeloma cell lines against the NCATS MIPE library collection: Delta47_JCRB cell viability assay (AID 1918925; also: nearly all actives have a fitted effect of over 45% in size; also: potency is read from the fitted curve at half-maximal effect). Summed up:
as §2

The nature of experiment [11]: Quantitative High-Throughput drug screen in 47 multiple myeloma cell lines against the NCATS MIPE library collection: ARD_JJKsccE7 cell viability assay (AID 1918929; also: potency is read from the fitted curve at half-maximal effect). Summed up:
as §2

Experiment [12] in a line: Quantitative High-Throughput drug screen in 47 multiple myeloma cell lines against the NCATS MIPE library collection: JIM3_ECACC cell viability assay (AID 1918963; also: nearly all actives have a fitted effect of over 35% in size; also: potency is read from the fitted curve at half-maximal effect). Put shortly:
as §1

Experiment [13] in a line: Primary redox qHTS assay for identification of artifact compounds. (AID 1845223). Summed up: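 Amplex Red (25 uM) and HRP (250 mU/mL) in HBSS, with compounds for 15 min, then 250 uM DTT for 30 min, room temperature, dark. Fluorescence 525/598 nm read; normalized to DMSO and 10 uM DA3003; Hill fit.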
Experiment [14] is described as follows: Quantitative High-Throughput drug screen in 47 multiple myeloma cell lines against the NCATS MIPE library collection: Karpas417_ECACC cell viability assay (AID 1918961). Also: potency is read from the fitted curve at half-maximal effect. The note with it: Karpas417 myeloma viability, CellTiter-Glo ATP luminescence, 48 h; viability (% of DMSO): at 45.8 µM (top of the series) unless noted. Summed up: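 qHTS of the MIPE 4.0 collection: 500 myeloma cells/well, 48 h drug exposure at 37C in 5% CO2, then CellTiter-Glo for 5 min at room temperature before luminescence reading.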

Experiment [15] in a line: Quantitative High-Throughput drug screen in 47 multiple myeloma cell lines against the NCATS MIPE library collection: KMM1_JCRB cell viability assay (AID 1918960). Also: nearly all actives have a fitted effect of over 30% in size. Also: potency is read from the fitted curve at half-maximal effect. Summed up:
as §3

The nature of experiment [16]: Primary fluorescence-based thiol-reactive (MSTI) qHTS assay for identification of artifact compounds. (AID 1845221).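 Also: thiol-reactive compounds lower the probe fluorescence signal; nearly all actives have a fitted effect of over 65% in size.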 Summed up:
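Reactivity toward the thiol probe MSTI (4 uM) is scored by fluorescence at Ex/Em 525/598 nm after 1 h at room temperature. Acetyl-MSTI and MSTI define the activity scale.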

Our source for the Potency and outcome values is PubChem BioAssay (NCATS).

Results filed as inconclusive are left out. The source holds several records for some structures; these can differ, active in one and inactive in another. Activity calls are given as the source filed them. Calls follow the shape of the dose curve; as a rule, active = well fitted curve in the direction sought with a large enough effect; inconclusive = small, poorly fitted or top-dose-only effect, or another doubt; inactive = no such curve, though single readings can be large; an effect the other way counts as inactive or inconclusive.

Sequence of Phospholipid hydroperoxide glutathione peroxidase GPX4 (Homo sapiens) (P36969 whole entry, looked up): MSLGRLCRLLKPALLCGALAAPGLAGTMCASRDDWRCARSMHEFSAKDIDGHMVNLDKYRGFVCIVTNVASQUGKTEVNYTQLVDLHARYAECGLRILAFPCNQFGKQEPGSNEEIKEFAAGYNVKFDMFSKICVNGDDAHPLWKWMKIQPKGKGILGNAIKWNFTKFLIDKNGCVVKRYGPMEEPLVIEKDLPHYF
Sequence of Glutathione peroxidase 1 (Homo sapiens) (P07203 whole entry, looked up): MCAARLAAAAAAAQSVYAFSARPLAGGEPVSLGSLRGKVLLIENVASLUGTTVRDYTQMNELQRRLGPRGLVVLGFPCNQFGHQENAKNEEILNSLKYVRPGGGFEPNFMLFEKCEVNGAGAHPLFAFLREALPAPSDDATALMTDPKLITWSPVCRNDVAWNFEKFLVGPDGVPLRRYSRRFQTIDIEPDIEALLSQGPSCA

In the case of `COc1cccc2cc(-c3nc(C4CCC(C(=O)O)CC4)n4ncnc(N)c34)[nH]c12` (configuration not stated), the Potency result in [1] and in experiment [2] was “inactive” throughout. Besides, in experiment [3], the molecule was classed as inactive. Further, the Potency in experiment [4] is 0.187 µM (active); in experiment [5], 0.187 µM (active); in experiment [6], 0.372 µM (active); in [7], 0.662 µM (active); in experiment [8] it was 0.59 µM (active); in experiment [9], 0.118 µM (active).

As to `CCn1c(-c2nonc2N)nc2c(C#CC(C)(C)O)ncc(OC[C@H]3CCCNC3)c21`, the Potency entry in [1] and in experiment [2] was “inactive” each time. The Potency in experiment [4] was 14.8 µM (active); in [10], 0.0469 µM (active); in experiment [7], 0.59 µM (active); in experiment [11], 0.148 µM (active); in [9], 7.43 µM (active); in experiment [12], 9.35 µM (active).

As for `COc1c(Cl)cc2c([nH]c3cnccc32)c1NC(=O)c1cccnc1C`, the Potency entry in [1], in experiment [2] and in experiment [12] was “inactive” each time. For the same molecule, the call in [3] and in experiment [13] was inactive. The Potency is 2.96 µM (active) in experiment [10]; 3.72 µM (active) in [5]; 5.26 µM (active) in [6]; 3.32 µM (active) in experiment [11]; 18.7 µM (active) in experiment [8]; 16.6 µM (active) in [14]. For the same molecule, the Potency in experiment [9] is 2.96 µM (active).

Regarding `Cc1cc(SCc2sc(-c3ccc(C(F)(F)F)cc3)nc2C)ccc1OCC(=O)O`, the Potency in experiment [1] was 20.2 µM (active) and inactive; in [12], 18.7 µM (active). The Potency result in [2], in [4], in [5], in experiment [6], in [11] and in experiment [8] was “inactive” throughout. For the same molecule, the Potency entry in experiment [15] was “inactive”. Also, the molecule was classed as inactive in experiment [3] and in experiment [13].

On to `COc1cc2nccc(Oc3ccc(NC(=O)NC4CC4)c(Cl)c3)c2cc1C(N)=O`, for which the Potency result in [1], in [2], in experiment [8] and in experiment [14] was “inactive” each time. Besides, the call in [3] and in experiment [13] was inactive. Further, the Potency in experiment [4] is 23.5 µM (active); in experiment [10] it was 13.2 µM (active); in experiment [6] it was 2.09 µM (active); in experiment [7] it was 14.8 µM (active); in [15], 3.72 µM (active); in experiment [12], 13.2 µM (active).

Turning to `CCOc1cc(C(=O)Nc2ccc(Cl)c(-c3nc4ccccc4[nH]3)c2)cc(OCC)c1OCC`, the Potency entry in experiment [1] and in experiment [2] was “inactive” throughout. In addition, the molecule was classed as inactive in [3] and in experiment [13]. Moreover, the Potency is 13.2 µM (active) in [5], 13.2 µM (active) in experiment [8] and 1.18 µM (active) in experiment [9].

With `COc1cc(Oc2ccnc3cc(OC)c(OC)cc23)ccc1NC(=O)NC(C)c1nccs1` (configuration not stated), the Potency entry in experiment [1], in experiment [2] and in experiment [16] was “inactive” each time. In addition, the result in experiment [13] was inactive. For the same molecule, the Potency in experiment [8] is 7.43 µM (active); in [12], 20.9 µM (active).

With `CCCS(=O)(=O)Nc1ccc(F)c(C(=O)c2c[nH]c3ncc(Cl)cc23)c1F`, the Potency result in experiment [1], in experiment [2] and in experiment [5] was “inactive” in each case. Besides, the call in experiment [3] and in experiment [13] was inactive. Further, the Potency in experiment [6] is 20.9 µM (active); in experiment [11], 18.7 µM (active); in experiment [8] it was 20.9 µM (active); in [15], 16.6 µM (active); in experiment [12], 16.6 µM (active).

Regarding `CC1(C)Cc2c(-c3ccccc3)c(-c3ccc(Cl)cc3)c(CC(=O)O)n2C1`, the Potency entry in [1], in experiment [2] and in experiment [11] was “inactive” each time. In experiment [3], the outcome was inactive. Also, the Potency is 6.62 µM (active) in experiment [8] and 2.35 µM (active) in experiment [15].

`COCCNCCCn1c(C(=O)CF)c(-c2ccc(C)cc2)c2c(N)ncnc21`: the Potency entry in experiment [1], in experiment [2], in [10] and in [12] was “inactive” each time. Besides, the Potency in experiment [4] is 13.2 µM (active).

For `COc1ccc([C@@H]2CC(=O)c3c(O)cc(O[C@@H]4O[C@H](CO[C@@H]5O[C@@H](C)[C@H](O)[C@@H](O)[C@@H]5O)[C@@H](O)[C@H](O)[C@@H]4O)cc3O2)cc1O`, the Potency result in [1], in experiment [2], in [4], in experiment [5], in [6] and in experiment [11] was “inactive” each time. Besides, the Potency entry in experiment [8], in experiment [15], in experiment [14], in experiment [9] and in [12] was “inactive” in each case.
